AMPAR-TARP mod: modulators of GluA2-stargazin AMPA receptor complexes, primary screen, cell-based, membrane potential dye. HEK293 GluA2+stargazin, membrane potential dye (FDSS), glutamate EC50; hits were called plate by plate, in both directions. Voltage-dependent calcium channel gamma-2 subunit (Mus musculus) + Glutamate receptor 2 …. 40,000 tested, 3.5% active. calls only at 30 µM;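 active means any of four per-well response measures lying three or more SD from its plate-wide compound average, in either direction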
GIRK2 activator: activators of NPY4-receptor-primed GIRK2 channels, summary, cell-based, HEK293, thallium flux. G protein-activated inward rectifier potassium channel 2 (Homo sapiens), P48051. HEK293 GIRK2/NPY4 cells, thallium flux fluorescence. activation (% efficacy), % for hits at 37.5 µM. 34,000 tested, under 10 active;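 active means primary screen hit, no activity in plain HEK293 cells, and in GIRK2-only cells above 5% efficacy rising with concentration; inactive means the rest, including fluorescent compounds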;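 further: efficacy is normalized control-subtracted fluorescence 15 s after thallium addition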
Target sequence (P48051 whole entry, looked up): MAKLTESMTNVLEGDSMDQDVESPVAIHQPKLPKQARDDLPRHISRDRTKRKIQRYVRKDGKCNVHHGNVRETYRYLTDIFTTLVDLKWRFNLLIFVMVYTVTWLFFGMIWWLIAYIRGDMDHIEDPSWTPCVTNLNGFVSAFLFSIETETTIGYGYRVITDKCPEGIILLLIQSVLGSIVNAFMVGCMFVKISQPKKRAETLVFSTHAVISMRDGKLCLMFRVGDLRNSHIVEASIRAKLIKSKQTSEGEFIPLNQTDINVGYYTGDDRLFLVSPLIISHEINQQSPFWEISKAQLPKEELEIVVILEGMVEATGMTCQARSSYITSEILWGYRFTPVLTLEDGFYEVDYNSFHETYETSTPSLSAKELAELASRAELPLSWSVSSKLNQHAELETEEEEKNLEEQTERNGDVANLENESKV
* marks the source's active call; other numbers are inactive results; i = inactive; . = no result given; + = active, no number; ! = not confirmed by another sample. The sample as a whole holds a higher share of hits than the screen did.

SMILES | AMPAR-TARP mod | GIRK2 activator
CCc1cc(CC)n(-c2nc3c(c(=O)n(Cc4ccc(OC)cc4)c(=O)n3C)n2CC)n1 | i | .
CCc1ccccc1NC(=O)CN(c1ccc(C)cc1)S(=O)(=O)c1ccsc1C(=O)OC | + | i
Cc1cc(N(C)C)nc(NCCNC(=O)c2ccc(Br)o2)n1 | . | i
CCOC(=O)CCC(=O)NCC1CCN(S(C)(=O)=O)CC1 | i | i
COc1ccccc1OCC(O)CN1C(C)(C)CC(O)CC1(C)C (configuration not stated) | i | i
COc1ccc(S(=O)(=O)NCCc2ccc(N(C)C)cc2)cc1Cl | + | .
O=C(NCc1ccc2c(c1)OCO2)C(=O)NCC1CCN(C(=O)c2ccncc2)CC1 | + | i
NC(=O)C1CCN(C(=O)c2csc(Nc3ccc(OC(F)F)cc3)n2)CC1 | i | i
COc1cn(-c2ccc(F)cc2)nc1C(=O)NCCCn1ccnc1 | + | i
CCOC(=O)CCC(=O)Nc1ccc2c(c1)CN(C(=O)C1CC1)CC2 | i | i
O=C(Cn1cnc(-c2cccs2)cc1=O)Nc1cccnc1 | i | i
Cc1cc(NC(=O)Cc2c(C)[nH]c(=O)[nH]c2=O)ccc1Br | i | i
CC(C)(CO)Nc1nnnc2c1cnn2-c1ccccc1 | i | i
CCc1ccccc1NC(=O)N1CCN(c2ccc3nnc(-c4ccco4)n3n2)CC1 | + | i
CCCC(CCC)C(=O)N1CCN(c2nccn2CC)CC1 | + | i
Cc1onc(-c2ccccc2Cl)c1C(=O)NCCn1nc(-c2ccccc2)n(C)c1=O | i | i
CCCc1ccc(S(=O)(=O)NCC2CCN(C3CCCC3)CC2)cc1 | + | .
CCCS(=O)(=O)N1CCCc2cc(NS(=O)(=O)c3cc(OC)ccc3OC)ccc21 | i | .
CCOCCn1c(-n2nc(C)cc2C)nc2c1c(=O)n(Cc1ccc(F)cc1)c(=O)n2C | i | i
Cc1nc2c(c(=O)c3ccccc3n2C)c(=O)n1C1CCCCCC1 | + | .
CC(C)(C)n1ncc2c(=O)n(NC(=O)C(=O)c3c[nH]c4ccccc34)cnc21 | i | i
COc1cccc(C(CNC(=O)C(=O)Nc2cc(C)nc3ccccc23)N2CCOCC2)c1 (configuration not stated) | i | i
CC1(C)N=C(SCC(=O)Nc2ccc(F)cc2F)C(c2ccc(Cl)cc2)=N1 | + | i
O=C(C1COCC(=O)N1Cc1ccccc1)N1CCN(c2ccc(F)cc2)CC1 (configuration not stated) | i | i
CCOC(=O)C(C#N)C(=O)C1CC1 (configuration not stated) | i | i
SMILES | AMPAR-TARP mod | GIRK2 activator
O=C(Nc1cccc(N2CCCC2=O)c1)c1ccc2c(c1)OCO2 | i | .
CCNC(=O)C1Cc2ccccc2N1C(=O)NCc1ccccc1 (configuration not stated) | i | i
N#Cc1cccc(NC(=O)CSc2ncc(S(=O)(=O)c3cccs3)c(N)n2)c1 | i | i
O=C(NCC1CCN(Cc2ccccc2)CC1)C(=O)Nc1ccc2c(c1)OCO2 | + | i
COc1ccc(CNC(=O)c2ccc(NC(=O)Cn3c(C)cc(C)c(C#N)c3=O)cc2)c(OC)c1 | +! | i
CCOC(=O)c1csc(NC(=O)c2cc3ccccc3o2)n1 | + | .
O=C(NC(=S)Nc1ccc(S(=O)(=O)NC2CCCCC2)cc1)c1cccs1 | + | .
Cc1ccc(OCC(=O)N2CCN(c3ccc4nncn4n3)CC2)cc1C | i | i
CC(C)c1nnc(C2CCN(Cc3ccc(Cl)cc3Cl)CC2)o1 | i | i
O=C(CSC1=NCCS1)N1CCN(C(c2ccccc2)c2ccccc2)CC1 | i | .
C=CCN(CC=C)C(=O)c1cc(-c2ccccc2)nc2ccccc12 | + | .
Cc1ccc(S(=O)(=O)Nc2ccccc2C(=O)Nc2ccc(C)cc2C(=O)c2ccccc2)cc1 | i | .
CCOC(=O)C1=C(C)NC(=O)NC1c1ccc(OC)cc1 (configuration not stated) | i | .
COc1cc(CCN2C(=O)c3cccc4cccc(c34)C2=O)c(S(=O)(=O)N2CCN(Cc3ccccc3)CC2)cc1OC | i | .
Cc1ccc(C)c(OCC(=O)Nc2c(C)cccc2C(C)C)c1C | + | i
O=C(CC(Sc1n[nH]c(-c2ccccc2)n1)c1ccccc1)NCCc1ccccc1 (configuration not stated) | i | .
CCOC(CNC(=O)C(=O)Nc1ccc(N2CCCS2(=O)=O)cc1)OCC | i | .
COc1ccc(-c2nnc3ccc(OCCNC(=O)c4ccccc4)nn23)cc1OC | i | i
Cc1cc(NC(=O)c2ccc([N+](=O)[O-])c(C)c2)ccc1N1CCCCC1=O | i | i
O=S(=O)(CCCOc1ccc(F)cc1)NC1CCN(Cc2ccccc2)CC1 | + | i
O=C(CSc1ccc(NC(=O)c2cccs2)nn1)Nc1nccs1 | . | i
CC(=O)Nc1ccc(S(=O)(=O)Nc2ccc3c(c2)N(C(=O)C2CC2)CC3)cc1 | i | i
COc1ccc(C(=O)Nc2nnc(-c3ccc(Br)s3)o2)cc1OC | + | i
COc1ccc(S(=O)(=O)N2CCCCCC2)c(C)c1C | i | .
O=C(COc1ccc2ccccc2c1)NCC(O)c1ccc(C(F)(F)F)cc1 (configuration not stated) | . | i
SMILES | AMPAR-TARP mod | GIRK2 activator
Cc1cc(-c2nnc(SCC(=O)NC(C)C)o2)c(C)o1 | i | i
CC(C)(C)N1CC(c2nc3ccccc3n2Cc2ccc(Cl)cc2)CC1=O (configuration not stated) | i | .
CCn1nccc1C(=O)Nc1ccc2c(c1)OCCO2 | i | i
Cc1ccc(-n2ccnc2N2CCN(C(=O)c3ccc4ccccc4c3)CC2)cc1 | i | i
COc1ccccc1CNC(=O)C1CCN(c2ccc(-c3ccc(F)cc3)nn2)CC1 | i | i
C=CCN1CC(c2nc3ccccc3n2C(C)c2ccccc2)CC1=O (configuration not stated) | + | .
COc1ccc(CCNC(=O)CC2CCCCN2S(=O)(=O)c2ccc(Cl)cc2)cc1OC (configuration not stated) | + | .
CC(C)S(=O)(=O)c1ccc(C(=O)Nc2nc3ccc(Br)cc3s2)cc1 | + | .
Cc1ccnc(C(=O)NCCNc2cc(N3CCCC3)nc(C)n2)n1 | . | i
O=C(Nc1ccc2nccnc2c1)c1csc2c1CCCC2 | + | i
COc1ccc([N+](=O)[O-])cc1NC(=O)c1ccccc1NS(=O)(=O)c1ccccc1 | i | i
O=C(Oc1ccccc1)N1CCC(CNS(=O)(=O)c2cccnc2)CC1 | i | i
O=C(CC1SC(=O)N(CC(=O)c2ccccc2)C1=O)Nc1ccc(Br)cc1 (configuration not stated) | i | i
Cc1cc(N2CCOCC2)nc(N2CCN(C(=O)c3cnccn3)CC2)n1 | + | i
COc1c(C)cc(S(=O)(=O)NCC(c2ccsc2)N2CCc3ccccc3C2)cc1C (configuration not stated) | i | i
CN1C(=O)Cc2cc(NC(=O)NCCc3ccccc3)ccc21 | i | i
O=C(NCCOc1ccc(F)cc1)c1c(F)cccc1Cl | + | i
CN(C)C(=O)CSc1nc(-c2ccccc2)[nH]c1S(=O)(=O)c1ccccc1 | i | i
O=C(NCCC1=CCCCC1)C1CN(C(=O)c2c[nH]c3ccccc23)C1 | i | i
CSc1nn(CC(=O)Nc2cccc(Cl)c2)c(N)c1S(=O)(=O)c1ccccc1 | + | .

Source: PubChem (several laboratories)
